Measurements taken from ChEMBL document CHEMBL3988442, “University of Dundee, Small-Polar-MMV Screening Library” (2021).
For some assays here: Potency and affinity values are given separately.

Tests used:
Parameters in all cases: scale not given: direction of the effect not stated beside the values
[1] = target: Protein translocase subunit SecA (Escherichia coli (strain K12)) (UniProt P10408); assay: Assay to Identify E. coli SecA ATPase Inhibitors; assay type: functional; settings: 30 µM
[2] = target: T1, Ubiquitin-activating enzyme e1, putative (Leishmania donovani (strain BPK282A1)) (UniProt E9BSI1); assay: Leishmania donovani Ubiquitin Activating Enzyme (LdE1); assay type: functional; settings: 30 µM
T1 sequence (whole entry): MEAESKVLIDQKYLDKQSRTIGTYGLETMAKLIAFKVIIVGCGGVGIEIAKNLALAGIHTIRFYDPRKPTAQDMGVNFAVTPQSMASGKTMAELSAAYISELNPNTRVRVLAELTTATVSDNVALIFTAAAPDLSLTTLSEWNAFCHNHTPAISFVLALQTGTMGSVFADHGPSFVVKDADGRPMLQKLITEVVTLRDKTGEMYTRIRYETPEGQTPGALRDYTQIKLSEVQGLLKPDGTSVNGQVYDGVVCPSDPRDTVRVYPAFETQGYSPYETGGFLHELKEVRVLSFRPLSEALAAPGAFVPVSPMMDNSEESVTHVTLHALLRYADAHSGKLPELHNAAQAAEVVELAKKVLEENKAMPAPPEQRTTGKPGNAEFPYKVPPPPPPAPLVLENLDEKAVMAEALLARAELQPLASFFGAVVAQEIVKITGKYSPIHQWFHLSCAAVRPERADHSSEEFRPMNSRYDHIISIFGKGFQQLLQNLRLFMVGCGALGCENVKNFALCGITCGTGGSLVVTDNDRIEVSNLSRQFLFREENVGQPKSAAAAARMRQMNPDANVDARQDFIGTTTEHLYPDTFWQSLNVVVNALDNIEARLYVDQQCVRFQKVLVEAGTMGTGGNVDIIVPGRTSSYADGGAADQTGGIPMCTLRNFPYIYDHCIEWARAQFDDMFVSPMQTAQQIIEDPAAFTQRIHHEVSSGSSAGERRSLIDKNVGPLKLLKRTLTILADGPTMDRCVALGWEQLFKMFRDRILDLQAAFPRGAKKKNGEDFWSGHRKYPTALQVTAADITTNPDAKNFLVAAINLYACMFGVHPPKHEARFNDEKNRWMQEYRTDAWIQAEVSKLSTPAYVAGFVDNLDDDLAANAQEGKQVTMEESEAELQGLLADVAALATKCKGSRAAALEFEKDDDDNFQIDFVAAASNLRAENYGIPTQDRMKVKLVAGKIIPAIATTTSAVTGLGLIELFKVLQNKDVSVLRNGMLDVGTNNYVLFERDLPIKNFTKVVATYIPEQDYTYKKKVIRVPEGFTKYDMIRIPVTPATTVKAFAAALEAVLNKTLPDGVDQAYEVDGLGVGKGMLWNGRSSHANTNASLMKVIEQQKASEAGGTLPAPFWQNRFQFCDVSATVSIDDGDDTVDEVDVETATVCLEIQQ

[3] = target: AMP-activated protein kinase, AMPK (Homo sapiens) (UniProt P54646+O43741+P54619+Q9UGJ0+Q9Y478+Q13131+Q9UGI9); assay: AMP-dependent Kinase enzyme assay. An in vitro enzyme assay that detects ADP turnover that is directly proportional to AMPK activity. This uses naive AMPK that is activated during the assay with MK-8722; assay type: functional; settings: 30 µM
[4] = target: Sialic acid-binding Ig-like lectin 9 (Homo sapiens) (UniProt Q9Y336); assay: Hs-Siglec9 ALPHAscreen SOP 20170721; settings: 10 µM
Sequence of Sialic acid-binding Ig-like lectin 9 (Homo sapiens) (Q9Y336 whole entry): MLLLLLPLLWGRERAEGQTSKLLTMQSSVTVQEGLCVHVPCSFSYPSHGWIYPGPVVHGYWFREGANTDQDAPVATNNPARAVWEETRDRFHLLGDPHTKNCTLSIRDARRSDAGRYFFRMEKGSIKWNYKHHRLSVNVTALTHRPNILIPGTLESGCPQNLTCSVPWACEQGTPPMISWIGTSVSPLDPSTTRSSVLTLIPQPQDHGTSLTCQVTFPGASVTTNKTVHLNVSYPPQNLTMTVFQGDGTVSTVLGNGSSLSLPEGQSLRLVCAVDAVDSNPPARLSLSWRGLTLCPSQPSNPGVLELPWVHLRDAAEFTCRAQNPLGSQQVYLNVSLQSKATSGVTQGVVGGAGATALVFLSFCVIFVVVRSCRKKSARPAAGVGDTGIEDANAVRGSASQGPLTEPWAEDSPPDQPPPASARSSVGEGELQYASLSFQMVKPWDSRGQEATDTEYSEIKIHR

Trypanosoma cruzi = assay: Trypanosoma cruzi phosphomannomutase and mannose-1-phosphate guanylyltransferase assay; assay type: functional; settings: 10 µM
[5] = target: T2, Arginase-2, mitochondrial (Homo sapiens) (UniProt P78540); assay: in vitro enzyme assay to detect the production of urea directly proportional to the activity of Arginase II; assay type: functional; settings: 33.3 µM; note: in the data most compounds retested in dose-response had high values
T2 sequence (whole entry): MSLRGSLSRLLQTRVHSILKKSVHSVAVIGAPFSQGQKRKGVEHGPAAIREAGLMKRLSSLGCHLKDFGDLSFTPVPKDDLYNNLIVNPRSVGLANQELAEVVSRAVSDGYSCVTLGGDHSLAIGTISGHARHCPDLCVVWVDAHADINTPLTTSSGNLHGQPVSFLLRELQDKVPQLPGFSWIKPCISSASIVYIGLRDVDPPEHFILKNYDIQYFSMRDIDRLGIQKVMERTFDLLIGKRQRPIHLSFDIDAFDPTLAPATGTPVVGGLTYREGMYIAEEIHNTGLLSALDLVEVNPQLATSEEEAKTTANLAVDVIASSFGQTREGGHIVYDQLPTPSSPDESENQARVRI

[6] = target: T3, Proteasome subunit beta (Trypanosoma cruzi) (UniProt O96673); assay: Trypanosoma cruzi proteasome chymotrypsin-like activity (TcProtChymo) assay.; note: in the data most compounds retested in dose-response had high values; assay type: functional; settings: 9.37 µM
T3 sequence (whole entry): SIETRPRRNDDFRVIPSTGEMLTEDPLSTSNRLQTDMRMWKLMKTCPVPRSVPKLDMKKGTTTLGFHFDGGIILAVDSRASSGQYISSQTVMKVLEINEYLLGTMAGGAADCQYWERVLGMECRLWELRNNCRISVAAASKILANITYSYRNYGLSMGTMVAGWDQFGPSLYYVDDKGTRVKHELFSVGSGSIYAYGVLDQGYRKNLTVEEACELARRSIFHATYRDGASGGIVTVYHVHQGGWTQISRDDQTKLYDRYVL

Homo sapiens = organism: Homo sapiens; assay: To identify inhibition of the IFN signalling (Jak-Stat) pathway via expression of an eGFP reporter gene under the control of an IFN-stimulated response element (ISRE) containing MxA promoter.; assay type: functional; settings: 30 µM
[7] = target: T4, Tyrosyl-tRNA synthetase, putative (Trypanosoma cruzi (strain CL Brener)) (UniProt Q4DSP6); assay: Trypanosoma cruzi tyrosyl tRNA synthetase (TcYRS) _High Tyrosine SOP; assay type: functional; settings: 30 µM; note: in the data most compounds retested in dose-response had high values
T4 sequence (whole entry): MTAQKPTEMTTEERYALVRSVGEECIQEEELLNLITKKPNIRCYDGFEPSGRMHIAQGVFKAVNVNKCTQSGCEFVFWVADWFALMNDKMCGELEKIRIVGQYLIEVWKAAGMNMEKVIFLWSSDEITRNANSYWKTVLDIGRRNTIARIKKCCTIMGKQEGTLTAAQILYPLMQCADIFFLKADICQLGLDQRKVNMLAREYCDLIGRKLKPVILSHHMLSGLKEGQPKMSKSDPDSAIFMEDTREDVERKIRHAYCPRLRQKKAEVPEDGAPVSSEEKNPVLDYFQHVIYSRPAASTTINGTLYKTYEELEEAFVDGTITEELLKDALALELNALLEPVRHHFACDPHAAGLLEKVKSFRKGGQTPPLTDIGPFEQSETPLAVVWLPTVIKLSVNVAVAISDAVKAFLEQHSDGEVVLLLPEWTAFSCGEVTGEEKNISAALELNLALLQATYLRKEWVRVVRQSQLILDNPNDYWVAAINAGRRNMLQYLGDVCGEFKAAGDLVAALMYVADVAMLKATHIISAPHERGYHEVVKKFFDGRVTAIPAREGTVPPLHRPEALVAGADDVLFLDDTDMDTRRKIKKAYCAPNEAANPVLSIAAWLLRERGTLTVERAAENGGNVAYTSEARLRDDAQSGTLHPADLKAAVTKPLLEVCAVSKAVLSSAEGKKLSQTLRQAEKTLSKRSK

[8] = target: T4, Tyrosyl-tRNA synthetase, putative (Trypanosoma cruzi (strain CL Brener)); assay: Trypanosoma cruzi tyrosyl tRNA synthetase (TcYRS) SOP; assay type: functional; settings: 30 µM
[9] = target: Chromo domain-containing protein 1 (Saccharomyces cerevisiae (strain ATCC 204508 / S288c) (Baker's yeast)) (UniProt P32657); assay: ScCHD-1 Enzyme Inhibition Assay; assay type: functional; settings: 30 µM; note: in the data most compounds retested in dose-response had high values
Sequence of Chromo domain-containing protein 1 (Saccharomyces cerevisiae (strain ATCC 204508 / S288c) (Baker's yeast)) (P32657 whole entry, the tested form may be a part): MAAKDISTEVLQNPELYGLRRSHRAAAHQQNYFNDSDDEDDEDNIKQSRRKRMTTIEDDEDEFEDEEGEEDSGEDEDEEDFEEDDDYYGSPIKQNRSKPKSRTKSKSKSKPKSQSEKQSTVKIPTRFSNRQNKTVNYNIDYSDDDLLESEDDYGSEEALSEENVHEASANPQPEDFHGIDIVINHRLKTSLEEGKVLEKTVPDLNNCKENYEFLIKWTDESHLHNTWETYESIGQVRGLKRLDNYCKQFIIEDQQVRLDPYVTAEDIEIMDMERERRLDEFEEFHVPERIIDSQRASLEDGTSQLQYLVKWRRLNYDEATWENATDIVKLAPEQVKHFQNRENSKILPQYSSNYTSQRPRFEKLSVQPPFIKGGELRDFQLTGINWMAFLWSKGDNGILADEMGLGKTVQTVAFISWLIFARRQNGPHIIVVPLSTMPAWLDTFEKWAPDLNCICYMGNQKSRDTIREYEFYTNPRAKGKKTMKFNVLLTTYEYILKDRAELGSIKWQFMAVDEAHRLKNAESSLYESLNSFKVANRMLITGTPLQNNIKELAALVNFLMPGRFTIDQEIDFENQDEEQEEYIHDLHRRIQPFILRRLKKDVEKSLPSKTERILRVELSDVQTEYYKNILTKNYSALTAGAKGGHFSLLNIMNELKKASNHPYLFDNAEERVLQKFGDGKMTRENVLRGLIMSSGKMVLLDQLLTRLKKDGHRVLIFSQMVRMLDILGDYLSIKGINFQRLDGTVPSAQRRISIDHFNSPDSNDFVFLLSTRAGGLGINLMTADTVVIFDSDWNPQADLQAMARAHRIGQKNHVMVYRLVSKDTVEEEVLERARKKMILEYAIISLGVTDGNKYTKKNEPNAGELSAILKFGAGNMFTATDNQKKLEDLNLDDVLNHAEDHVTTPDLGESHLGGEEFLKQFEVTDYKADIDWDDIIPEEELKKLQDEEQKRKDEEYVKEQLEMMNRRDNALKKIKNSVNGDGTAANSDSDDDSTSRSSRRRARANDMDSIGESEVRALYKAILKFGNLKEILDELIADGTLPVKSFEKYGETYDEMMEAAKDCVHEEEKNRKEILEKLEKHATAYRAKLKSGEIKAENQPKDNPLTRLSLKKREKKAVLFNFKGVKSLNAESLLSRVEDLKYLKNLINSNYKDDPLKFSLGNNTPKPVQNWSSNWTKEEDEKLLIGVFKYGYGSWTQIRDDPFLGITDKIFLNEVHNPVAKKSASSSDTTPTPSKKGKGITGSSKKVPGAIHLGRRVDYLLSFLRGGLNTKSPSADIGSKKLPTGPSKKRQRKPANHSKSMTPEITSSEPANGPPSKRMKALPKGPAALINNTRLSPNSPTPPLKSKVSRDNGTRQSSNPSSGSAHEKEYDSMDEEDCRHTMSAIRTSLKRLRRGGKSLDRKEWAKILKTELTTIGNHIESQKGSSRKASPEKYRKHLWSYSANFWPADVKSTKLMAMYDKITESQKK

Sequence of Protein translocase subunit SecA (Escherichia coli (strain K12)) (P10408 whole entry): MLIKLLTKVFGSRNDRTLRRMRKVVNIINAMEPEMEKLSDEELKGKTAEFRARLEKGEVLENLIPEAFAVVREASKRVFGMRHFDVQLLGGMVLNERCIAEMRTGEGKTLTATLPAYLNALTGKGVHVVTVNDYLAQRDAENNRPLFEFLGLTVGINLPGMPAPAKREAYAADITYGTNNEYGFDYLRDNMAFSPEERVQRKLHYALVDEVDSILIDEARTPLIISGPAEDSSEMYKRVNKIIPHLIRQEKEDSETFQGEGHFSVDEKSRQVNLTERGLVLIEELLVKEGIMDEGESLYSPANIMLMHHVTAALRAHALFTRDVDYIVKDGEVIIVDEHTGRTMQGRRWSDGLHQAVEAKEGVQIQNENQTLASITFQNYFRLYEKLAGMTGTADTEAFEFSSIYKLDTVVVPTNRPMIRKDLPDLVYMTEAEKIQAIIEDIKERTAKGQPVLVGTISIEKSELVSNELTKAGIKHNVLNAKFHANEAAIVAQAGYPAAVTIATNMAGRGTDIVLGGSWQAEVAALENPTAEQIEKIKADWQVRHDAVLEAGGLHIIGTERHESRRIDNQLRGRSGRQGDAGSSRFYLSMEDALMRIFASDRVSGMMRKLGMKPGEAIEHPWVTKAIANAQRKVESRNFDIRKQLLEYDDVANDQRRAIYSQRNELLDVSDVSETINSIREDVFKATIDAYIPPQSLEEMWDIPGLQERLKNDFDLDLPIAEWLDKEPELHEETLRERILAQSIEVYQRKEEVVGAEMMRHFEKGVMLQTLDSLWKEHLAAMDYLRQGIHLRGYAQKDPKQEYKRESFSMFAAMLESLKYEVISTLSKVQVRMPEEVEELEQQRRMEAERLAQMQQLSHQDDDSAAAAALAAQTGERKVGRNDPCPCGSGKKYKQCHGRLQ

Row | SMILES | Percent Effect [1] [%] | Percent Effect [2] [%] | Percent Effect [3] [%] | Percent Effect [4] [%] | Percent Effect (Trypanosoma cruzi) [%] | Percent Effect [5] [%] | Percent Effect [6] [%] | Percent Effect (Homo sapiens) [%] | Percent Effect [7] [%] | Percent Effect [8] [%] | Percent Effect [9] [%]
1 | O=C(Nc1cc(C(F)(F)F)c[nH]c1=O)N1CCCSCC1 | -5.05 | 7.79 | 1.88 | 4.65 | -3.37 | 2.85 | 6.08 | 20.5 | 6.8 | 12.2 | -1.96
2 | CCOc1ccnc(N2CCN(C(=O)c3cccnc3O)CC2)n1 | -3.86 | 17.7 | -4.02 | 2.97 | 0.283 | 4.56 | 4.5 | 2.56 | 15.3 | 26.6 | -4.5
3 | CC(=O)Nc1nc(C(=O)N2CCCC(c3cc(C)[nH]n3)C2)cs1 (configuration not stated) | -6.81 | -28.9 | -1.06 | 8.53 | 6.63 | 0.36 | 2.28 | 2.32 | 4.43 | 11.1 | 0.638
4 | CCN(Cc1ccc2c(c1)OCO2)C(=O)NC(C)Cn1cccn1 (configuration not stated) | -2.99 | 20.8 | 2.96 | -4.68 | -5.43 | 1.42 | 8.78 | 5.38 | 4.85 | 14.6 | -8.47
5 | CN1Cc2c(C(=O)Nc3cccnc3)ncn2-c2ccccc2S1(=O)=O | -1.38 | -5.48 | -2.46 | 4.18 | 0 | -4.39 | 7.79 | -3.68 | 0 | 6.17 | 0.964
6 | NC(=O)CSCCC(=O)N1CCCC1c1ccsc1 (configuration not stated) | -2.98 | 1.39 | -4.14 | 8.9 | 4.76 | 19 | 4.74 | 13.9 | 3.16 | 7.69 | -1.44
7 | CCC1(CC)Cc2ccccc2-c2nc(CN(C)C)nc(O)c21 | -3.62 | 10.5 | 5 | 4.55 | 0.292 | -5.92 | 12.8 | 14.4 | 5.32 | 10.4 | -3.79
8 | CC(=O)N1CCN(CC2CCOc3ccccc3C2)CC1 (configuration not stated) | -5.96 | -1.39 | -8.25 | 5.04 | -5.34 | 0.883 | 14.6 | -1.92 | 1.05 | -7.69 | -1.42
9 | Cc1cn(-c2ccccc2)nc1NS(=O)(=O)c1cc(C(=O)O)cs1 | -9.57 | -5.48 | -4.37 | 14.1 | -2.15 | -0.455 | 11.9 | 6.83 | -8.6 | -12.5 | -5.44
10 | CC(O)CN1CCN(C(=O)c2ccc(Cn3cccc3)cc2)CC1 (configuration not stated) | -2.39 | 13.5 | -8.63 | -2.4 | -3.49 | -6.81 | 17.8 | 6.79 | 10.3 | 25.9 | -2.47
11 | CC1=N[C@@]2(CC[C@@H]3CN(S(=O)(=O)CC(C)C)C[C@@H]32)C(=O)N1CC(C)C | -5.41 | 5.41 | 5.56 | -6.18 | -2.64 | 2.23 | 23.8 | -9.78 | 3.24 | 10.3 | -0.878
12 | c1nc2n(n1)CC(NCc1nc(-c3ccsc3)no1)CC2 (configuration not stated) | -3.43 | 0 | -5.33 | -3.06 | -1.02 | -0.554 | -5.92 | 4.74 | 2.97 | 6.1 | 7.25
13 | Cn1nc(CNC(=O)C2CCCC2)cc1C1CC1 | -6.17 | 10.4 | -2.49 | -7.84 | 5.23 | -0.645 | 2.79 | 6.93 | 0 | 16.7 | -8.08
14 | Clc1ccc(OCCN2CCN(CCn3cncn3)CC2)cc1 | -0.515 | -5.41 | -3.56 | 26.8 | 8.69 | -2.86 | 4.48 | 13.3 | 1.59 | 14.6 | -8.8
15 | COCC(=O)NCCn1ccc2c(OC)cccc21 | -0.301 | 17.3 | 0.941 | 6.9 | 0.393 | -3.7 | 10.5 | 19.7 | 6.35 | 15.4 | -8
16 | O=C(NCC(F)(F)F)NC1CCCc2c1cnn2CCO (configuration not stated) | -4.5 | 16 | -9.15 | 18.8 | 5.36 | 12.5 | 12.4 | 7.67 | 2.73 | 16.1 | 105
17 | CN(C)CC(=O)N1CCCC2(CCC(=O)N(CCc3c[nH]cn3)C2)C1 (configuration not stated) | -1.9 | 15.6 | -0.193 | 10.6 | 1.48 | -45.5 | 11 | -2.33 | 9.68 | 16.1 | -1.67
18 | CN(c1cccnn1)C1CCN(C(=O)c2ccc3c(c2)COC3)CC1 | -7.72 | -44.2 | 15.1 | 5.38 | 0.187 | 2.85 | 5.41 | 9.98 | 6.8 | 12.2 | -5.25
19 | COCCOCC(=O)Nc1ccc(C)cc1F | -1.36 | 2.63 | 5.59 | -0.498 | 3.21 | 0 | 9.11 | -16.7 | 2.13 | 2.6 | 2.83
20 | Cc1nn(C)c(C)c1C1CCCN1CCCc1nc2ccccc2o1 (configuration not stated) | -7.27 | 8.11 | -11.9 | 17.9 | 5.38 | -10 | 8.47 | 13.8 | 11.3 | 23.5 | -12.9
21 | Cc1nc(C)n(CC2CN(Cc3cccnc3)CCO2)n1 (configuration not stated) | -3.52 | 21.1 | -7.06 | -5.07 | -2.33 | 2.52 | 6.85 | -13.4 | 9.36 | 23.5 | -5.32
22 | c1cnc2c(c1)cc([C@H]1CCCO1)n2CCN1CCCCC1 | 4.1 | 9.46 | 12 | -7.44 | -7.91 | -0.232 | 9.52 | 7.5 | 2.15 | 3.9 | -12.4
